FGF22 binding – FGF22 (human) thermal shift binding | Q9HCT0 | recombinant FGF22 thermal shift, SYPRO orange fluorescence; percent of sucrose octasulfate shift, DMSO zero | activity (Tm shift, normalised), % at 9.99 µM | 1.5% of 340,000 active | AID 651658;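 active = mean Tm shift, scaled 0 neutral to 100 positive control, at about 1.3% or above, every replicate too, limit read from the data; inconclusive = no clear call, values can overlap the other calls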
Target sequence (Q9HCT0 whole entry, looked up): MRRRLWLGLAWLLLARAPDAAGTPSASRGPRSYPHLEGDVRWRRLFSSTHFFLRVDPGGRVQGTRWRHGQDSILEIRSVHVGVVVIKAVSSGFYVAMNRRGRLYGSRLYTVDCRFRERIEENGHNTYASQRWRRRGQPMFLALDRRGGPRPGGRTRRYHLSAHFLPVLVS
RAD52 anneal inh – blocks human RAD52 DNA annealing; AID 651710; P43351; inhibition, % at 18.7 µM; recombinant RAD52 DNA annealing, FRET fluorescence; 0.46% of 360,000 active;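 active = every replicate showing at least 50% inhibition; inconclusive = mean inhibition at least 50% but not in every replicate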
Target sequence (P43351 whole entry, looked up): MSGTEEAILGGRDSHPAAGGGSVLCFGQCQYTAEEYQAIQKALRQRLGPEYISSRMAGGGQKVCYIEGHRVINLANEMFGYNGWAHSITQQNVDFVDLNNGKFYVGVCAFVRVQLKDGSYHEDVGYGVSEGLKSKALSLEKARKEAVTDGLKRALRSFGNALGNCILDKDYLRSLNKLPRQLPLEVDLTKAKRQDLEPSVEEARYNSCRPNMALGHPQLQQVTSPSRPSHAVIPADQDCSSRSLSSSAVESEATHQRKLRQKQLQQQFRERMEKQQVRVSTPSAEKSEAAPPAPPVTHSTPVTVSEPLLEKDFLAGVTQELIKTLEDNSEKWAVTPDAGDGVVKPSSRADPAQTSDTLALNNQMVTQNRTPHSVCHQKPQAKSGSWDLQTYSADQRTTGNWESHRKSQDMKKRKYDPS
MLL AF4-AF9 inh – MLL-AF4/AF9 protein interaction inhibition; P42568; AlphaScreen, biotin-AF4 peptide binding to FLAG-AF9; inhibition, % at 10 µM; 0.47% of 350,000 active; AID 651704;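 active = every replicate reaching a set inhibition limit, whatever the replicate mean, cut at about 25% in these data; inconclusive = mean inhibition reaches that limit but some replicates miss it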;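 note: 0% = plate neutral control median and 100% = total signal loss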
DENV2 CPE – inhibitors of DENV2 cytopathic effect; DENV2-infected cells, cytopathic effect rescue, plate reader; CPE inhibition, % at 9.99 µM; AID 651640; 1.7% of 350,000 active; in the data active = CPE inhibition above about 20%, passing the limit was not always enough; inconclusive = no clear call, values can overlap the other calls; tested in BHK-21 cells;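 note: 0% = median of neutral control wells and 100% = median of positive control wells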
ERAP1 inh – ERAP1 (human) enzyme inhibition | AID 652197 | 0.15% of 340,000 active | inhibition, % at 10.7 µM | recombinant ERAP1, Leu-AMC fluorescence, 60 min | Q9NZ08;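 active = mean replicate inhibition of at least 30%, or all replicates individually reaching that 30% level; inactive = mean below 30% and not every replicate reaching it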;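 note: 0% = neutral control wells and 100% = L-leucinethiol positive control wells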
Active calls of the source: *; u = inconclusive; x = no result given; ! = not confirmed by another sample. Compounds with a hit are over-represented: about 4% of the library has one in this group of screens.

SMILES | FGF22 binding | RAD52 anneal inh | MLL AF4-AF9 inh | DENV2 CPE | ERAP1 inh
CC(=O)N1[C@@H]2c3ccc(/C=C/c4ccccc4)c(=O)n3C[C@H]1[C@H](CO)[C@H]2C(=O)N(C)C | 0.1 | 3.7 | -0.5 | -3.3 | 90.7*
C[C@@H]1CN([C@H](C)CO)C(=O)c2cc(-c3ccccc3)cnc2O[C@@H]1CN(C)C(=O)Cc1cccnc1 | 0.2 | -2.9 | -1.0 | 12.6 | -2.3
CCOc1ccc2nc(Cl)sc2c1 | 42.9* | -17.5 | -0.1 | 0.8 | 3.4
CC(CN1C(C)CCCC1C)OC(=O)c1ccc(Cl)cc1 (stereo not given) | 44.1* | -8.0 | -1.5 | -5.3 | 1.6
COc1ccc(Cl)c2sc(N(Cc3cccnc3)C(C)=O)nc12 | -0.1 | -2.8 | -3.1 | 2.3 | -6.0
O=C(NNc1c(F)c(F)cc(F)c1F)C1CCN(S(=O)(=O)c2ccccc2F)CC1 | 0.1 | -7.8 | -1.2 | 42.9* | -0.4
CC(C)(C)c1cc(Cl)ccc1OCCOCCN1CCCC1 | 0.0 | 24.9 | 9.9 | -0.7 | 3.4
COc1ccc(C(C(=O)NC2CCCCC2)n2c(=O)c(-c3cc4ccccc4[nH]3)nc3ccccc32)cc1 (stereo not given) | 0.0 | -25.6 | -24.7 | -15.7 | x
C[C@@H]1CN([C@H](C)CO)C(=O)Cc2cc(NC(=O)C3CC3)ccc2O[C@H]1CN(C)C(=O)Nc1ccccc1 | 0.0 | 2.6 | -1.5 | 105.0* | -0.4
C[C@H](CO)N1C[C@H](C)[C@H](CN(C)S(=O)(=O)c2ccccc2)OCCCC[C@H](C)Oc2ccc(NC(=O)Nc3ccc(F)cc3)cc2C1=O | -0.7 | -18.1 | 0.2 | 21.7* | 1.6
O=C(O)CSc1nc2ccccc2n1Cc1ccccc1 | 0.0 | -10.8 | -0.9 | -2.6 | -2.4
CO[C@@H]1CN(C)C(=O)c2ccc(NS(=O)(=O)c3cccc(C)c3)cc2OC[C@@H](C)N(Cc2cc(F)ccc2F)C[C@H]1C | x | -29.0 | 4.5 | 10.6 | 0.5
CC(C)CCCN1CCN=C1Nc1ccccc1 | 0.2 | -23.1 | 3.7 | 26.7* | 0.8
C[C@H](CO)N1C[C@H](C)[C@@H](CN(C)C(=O)C2CC2)OCc2cnnn2CCCC1=O | -0.5 | 4.8 | -0.9 | 49.4*! | 7.6
CCN1CCN(c2ccc(S(=O)(=O)N3CCCCC3)cc2NC(=O)c2cccc(C)c2)CC1 | -0.1 | 16.5 | 2.6 | 0.7 | 0.9
O=S(=O)(N[C@H]1CC[C@@H](CCn2cc(C3(O)CCCC3)nn2)O[C@H]1CO)c1ccc(Cl)cc1 | -0.1 | -13.3 | -1.8 | 2.8 | 0.5
O=C(CC1S/C(=N/N=C/c2c[nH]c3ccccc23)NC1=O)Nc1ccccc1 (stereo not given) | 0.5 | -7.3 | 4.8 | 20.3* | -3.9
CCCN(C)C[C@H]1OCCCC[C@H](C)Oc2ccc(NS(=O)(=O)c3ccccc3)cc2C(=O)N([C@@H](C)CO)C[C@H]1C | -0.1 | 36.9 | 2.4 | -8.4 | -0.1
COc1ccc2c3c([nH]c2c1)[C@H](CO)N(C(=O)c1ccccc1)CC31CCN(C(=O)NC(C)C)CC1 | -0.2 | -4.5 | 1.1 | 7.5 | 1.3
COc1cccc(C2(c3cccc(OC)c3)CC2C(=O)Nc2ccc(F)cc2)c1 (stereo not given) | 0.1 | -24.1 | 1.3 | 32.0* | 0.7
CN(C)CC#Cc1ccc([C@@H]2[C@@H](CO)N3CCCCN(CC4CC4)C[C@@H]23)cc1 | -0.3 | 70.5* | 25.8* | -1.3 | -0.2
CC(=O)n1cc([C@H]2C=C(C(=O)N3CCN(Cc4ccc5c(c4)OCO5)CC3)O[C@@H](OCc3ccc(CO)cc3)C2)c2ccccc21 | -0.1 | -49.3 | 0.2 | 24.3* | -1.7
C/C=C/c1ccc2c(c1)O[C@@H](CN(C)C(=O)Nc1ccccc1)[C@@H](C)CN([C@H](C)CO)S2(=O)=O | -0.5 | 14.1 | 4.8 | -5.4 | -0.2
CC(C)(O)C#Cc1cccc(-c2nc(C(=O)NCCCN3CCOCC3)cc3c2[C@@H](CCO)N(S(=O)C(C)(C)C)C3)c1 (stereo not given in full) | -0.2 | -29.5 | -4.5 | -1.5 | -2.2
CO[C@@H]1CN(C)C(=O)c2ccc(NC(=O)Nc3ccccc3)cc2OC[C@@H](C)NC[C@@H]1C | x | -19.1 | -0.2 | -10.1 | -2.4
SMILES | FGF22 binding | RAD52 anneal inh | MLL AF4-AF9 inh | DENV2 CPE | ERAP1 inh
CS(=O)(=O)N1[C@@H]2c3ccc(-c4ccc(F)cc4)c(=O)n3C[C@H]1[C@H](CO)[C@H]2C(=O)N1CCOCC1 | 0.0 | 5.3 | 0.5 | 115.4* | x
Cc1c(OCC(=O)NC(Cc2c[nH]c3ccc(O)cc23)C(=O)O)ccc2c3c(c(=O)oc12)CCC3 (stereo not given) | 0.2 | -7.1 | -5.1 | -5.0 | 3.5
CC(C)Cn1cnc2c1c(=O)n(CC(=O)N(C)C)c(=O)n2Cc1ccccc1 | 44.0* | -4.7 | -0.3 | 4.8 | 2.5
CC=Cc1ccc2n(c1=O)C[C@@H]1[C@@H](CO)[C@H](C(=O)NC3CCCC3)N(Cc3ccncc3)[C@H]21 (mixture of isomers) | 0.4 | -49.4 | -1.3 | -11.3 | 1.1
C[C@@H]1CCCCO[C@@H](CN(C)S(C)(=O)=O)[C@@H](C)CN([C@H](C)CO)C(=O)c2cc(NC(=O)Nc3ccc(F)cc3)ccc2O1 | -0.1 | x | x | -6.3 | x
OCCC1CN(Cc2cccn2-c2ccccn2)CCN1C1CCCCC1 (stereo not given) | 43.6* | -12.9 | 0.3 | 10.0 | 1.9
COc1ccc2c3c([nH]c2c1)[C@H](CO)N(C(=O)c1cccnc1)CC31CN(C(=O)NC(C)C)C1 | -0.3 | -7.6 | 0.7 | -4.6 | 8.8
CC(=O)OCC(=O)C1=CCC2C3CCC4=CC(=O)C=CC4(C)C3(F)C(OC(C)=O)CC12C (stereo not given) | 43.0* | -5.2 | -1.1 | 4.7 | 1.4
O=[N+]([O-])c1cccc(/C=N/Nc2nc(N3CCOCC3)nc(N3CCOCC3)n2)c1 | 44.3* | -16.2 | 0.2 | 11.1 | 3.8
On1nnc2cc(C(F)(F)F)ccc21 | -0.1 | -6.1 | 0.0 | -2.8 | 2.9
Cc1cccc(N2CCN(C(=S)c3ccccc3)CC2)c1 | 44.1* | -1.6 | 6.0 | 12.1 | -0.8
CN(C)c1ccc2c3c(ccc(N(C)C)c13)COC2 | 0.2 | -16.4 | -3.9 | -3.3 | -3.6
CN(C(=O)c1ccc(NC(=O)Cc2cccc(NC(=O)C3CCN(C(=O)C4CCCCC4)CC3)c2)cc1)C1CC1 | -0.6 | 7.5 | 2.9 | -0.3 | x
COC(=O)c1ccc(NC(=O)C2CCCN(S(C)(=O)=O)C2)cc1 (stereo not given) | 42.9* | -5.9 | 0.8 | 3.8 | 5.1
CC1=Nc2ccc(Br)cc2C(c2ccccc2)N1CC(=O)NN (stereo not given) | 43.2* | 0.3 | 1.5 | -0.1 | 2.6
CCOc1ccc(CCN2C(=S)N([C@@H](Cc3ccccc3)CN3CCCC3CN3C(=S)NC[C@@H]3Cc3ccccc3)C[C@@H]2Cc2ccc(O)cc2)cc1 (stereo not given in full) | -0.2 | -14.2 | 5.0 | 4.2 | -0.1
C[C@@H]1CCCCO[C@H](CN(C)S(=O)(=O)c2ccc(F)cc2)[C@@H](C)CN([C@@H](C)CO)C(=O)c2cc(NS(C)(=O)=O)ccc2O1 | -0.4 | -23.9 | -0.6 | 29.4* | -6.4
